Experiment [1] in a line: qHTS assay to identify small molecule that activate the aryl hydrocarbon receptor (AhR) signaling pathway - cell viability counter screen (AID 743086). Note: nearly all actives have a fitted effect of over 45% in size. Note: potency is the fitted concentration of half-maximal effect. The essentials: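 HepG2-AhR-luc (HG2L7.5c1) cells, 4000/well, were preincubated 5 h at 37C, exposed to compound in qHTS format for 24 hr at 37C, then given CellTiter-Fluor for 30 min; viability was read as fluorescence in the reporter wells.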
Background: In qHTS, concentration-response curves come from the screen itself.

Experiment [2] addresses Peroxisome proliferator-activated receptor gamma (Homo sapiens) (UniProt P37231). The experiment in a line: qHTS assay to identify small molecule agonists of the peroxisome proliferator-activated receptor gamma (PPARg) signaling pathway (AID 743094; active = well fitted activation curve with a large enough effect in the signal ratio in the repeat runs, not every such curve was filed as active; the % refers to the signal ratio). The essentials:
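Following 5 h plating at 37C, PPARg-bla HEK293H cells receive compound or DMSO for 17 h; fluorescence intensity is recorded after LiveBLAzer B/G loading for 1 h at room temperature.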

The target is the same in experiment [3]. The experiment in a line: qHTS assay to identify small molecule antagonists of the peroxisome proliferator-activated receptor gamma (PPARg) signaling pathway (AID 743191; calls by dose curve; note: series mostly up to about 63 µM; nearly all actives have a fitted effect of over 30% in size). Put shortly:
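GeneBLAzer PPARg UAS-bla HEK293H cells carrying a UAS-driven beta-lactamase reporter were plated at 3000 cells/well, preincubated 5 h at 37C, then given compound for 17 h at 37C; LiveBLAzer B/G FRET substrate was read after 1 h at room temperature.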

Experiment [4] in a line: qHTS assay to identify small molecule antagonists of the peroxisome proliferator-activated receptor gamma (PPARg) signaling pathway - cell viability counter screen (AID 743194). Note: nearly all actives have a fitted effect of over 55% in size. Note: potency is the fitted concentration of half-maximal effect. The essentials: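 PPARg-UAS-bla HEK293H cells were plated, rested 5 h at 37 C, then treated with compounds plus rosiglitazone (50 nM final) for 17 h at 37 C; viability was then read by CellTiter-Glo luminescence after 30 min at room temperature.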

Experiment [5] in a line: qHTS assay for small molecule agonists of the antioxidant response element (ARE) signaling pathway (AID 743202; active = well fitted activation curve with a large enough effect in the signal ratio in the repeat runs, not every such curve was filed as active; the % refers to the signal ratio; note: potency is the fitted concentration of half-maximal effect). Put shortly:
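Read-out: LiveBLAzer B/G FRET substrate fluorescence after 2 h at room temperature, following 16 h compound treatment at 37 C of HepG2 cells carrying an ARE-driven beta-lactamase reporter.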

Experiment [6] in a line: qHTS assay for small molecule agonists of the antioxidant response element (ARE) signaling pathway - cell viability counter screen (AID 743203; calls by dose curve; note: nearly all actives have a fitted effect of over 55% in size; note: potency is the fitted concentration of half-maximal effect). The essentials: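 Compounds in DMSO were pinned onto ARE-bla HepG2 cells plated 5 hrs earlier at 2,000 cells/well. Sixteen hours later at 37C/5% CO2, CellTiter-Glo was added and luminescence measured after 30 min at room temperature.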

The nature of experiment [7]: qHTS assay for small molecule activators of the heat shock response signaling pathway - cell viability counter screen (AID 743209). Note: nearly all actives have a fitted effect of over 50% in size. The essentials: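 Counter screen for cytotoxicity in HeLa HSE-bla reporter cells. Treatment was 5 h at 37 C; viability was detected by luminescent ATP assay (CellTiter-Glo) in the same wells as the beta-lactamase read.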
Experiment [8] in a line: qHTS assay to identify small molecule agonists of the peroxisome proliferator-activated receptor delta (PPARd) signaling pathway - cell viability counter screen (AID 743211). Note: nearly all actives have a fitted effect of over 55% in size. Note: potency is the fitted concentration of half-maximal effect. The essentials: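 In the same wells used for beta-lactamase reporter measurement, cytotoxicity is scored by CellTiter-Glo. HEK293H PPARd-bla cells receive compound for 17 h at 37C following a 5 h settling period.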

In experiment [9] the target is Peroxisome proliferator-activated receptor delta (Homo sapiens) (UniProt Q03181). The experiment in a line: qHTS assay to identify small molecule agonists of the peroxisome proliferator-activated receptor delta (PPARd) signaling pathway (AID 743212; calls by dose curve). The essentials:
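GeneBLAzer PPARd UAS-bla HEK293H cells (beta-lactamase reporter under UAS control), plated and rested 5 h at 37 C, then exposed to compounds in DMSO at 37 C; LiveBLAzer B/G FRET substrate added, 2 h room temperature, fluorescence read.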

Experiment [10] in a line: qHTS assay to identify small molecule antagonists of the peroxisome proliferator-activated receptor delta (PPARd) signaling pathway - cell viability counter screen (AID 743213). Note: nearly all actives have a fitted effect of over 50% in size. Note: potency is the fitted concentration of half-maximal effect. The essentials: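 HEK293H cells with the PPARd UAS-bla reporter, co-treated 17 h at 37 C with compounds and L165041 (300 nM final), were lysed with CellTiter-Glo. Luminescence indicated viable cell content.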

In experiment [11] the target is Peroxisome proliferator-activated receptor delta (Homo sapiens) (UniProt Q03181). Description: qHTS assay to identify small molecule antagonists of the peroxisome proliferator-activated receptor delta (PPARd) signaling pathway (AID 743215; active = well fitted inhibition curve with a large enough effect in the signal ratio in the repeat runs, not every such curve was filed as active; the % refers to the signal ratio;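 note: cells stimulated with agonist L165041 at 300 nM final during compound exposure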; note: potency is the fitted concentration of half-maximal effect). Put shortly:
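With L165041 present at 300 nM final, compounds were incubated 17 h at 37 C on PPARd UAS-bla HEK293H cells. A FRET-based beta-lactamase substrate was then applied for 2 h at room temperature and fluorescence intensity recorded.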

The target in experiment [12] is Bile acid receptor (Homo sapiens) (UniProt Q96RI1). Description: qHTS assay to identify small molecule agonists of the farnesoid-X-receptor (FXR) signaling pathway (AID 743220; active = well fitted activation curve with a large enough effect in the signal ratio in the repeat runs, not every such curve was filed as active; the % refers to the signal ratio). The essentials: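 Beta-lactamase reporter under UAS control in GeneBLAzer FXR HEK 293T cells (5000/well) measured with LiveBLAzer FRET substrate after 2 h at room temperature. Compound exposure lasted 16 h at 37C.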
Sequence of Bile acid receptor (Homo sapiens) (Q96RI1 whole entry, looked up): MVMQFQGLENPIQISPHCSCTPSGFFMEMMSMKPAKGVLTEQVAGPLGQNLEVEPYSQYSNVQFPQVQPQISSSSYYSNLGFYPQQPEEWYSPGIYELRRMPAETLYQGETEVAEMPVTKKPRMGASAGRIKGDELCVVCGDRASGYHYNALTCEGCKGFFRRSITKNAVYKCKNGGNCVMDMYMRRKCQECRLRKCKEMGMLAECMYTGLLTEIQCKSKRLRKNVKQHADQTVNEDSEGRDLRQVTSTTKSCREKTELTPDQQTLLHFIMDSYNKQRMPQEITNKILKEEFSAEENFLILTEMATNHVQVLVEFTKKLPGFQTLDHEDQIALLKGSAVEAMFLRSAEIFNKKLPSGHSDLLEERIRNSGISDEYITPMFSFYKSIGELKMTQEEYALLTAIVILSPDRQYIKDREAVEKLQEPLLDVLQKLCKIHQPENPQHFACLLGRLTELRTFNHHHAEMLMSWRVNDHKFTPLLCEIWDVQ

Experiment [13] in a line: qHTS assay to identify small molecule antagonists of the farnesoid-X-receptor (FXR) signaling pathway - cell viability counter screen (AID 743221; active = well fitted cell-killing curve with a large enough effect in the repeat runs, not every such curve was filed as active; note: nearly all actives have a fitted effect of over 50% in size; note: potency is the fitted concentration of half-maximal effect). Put shortly:
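Here viability was scored by luminescence after CellTiter-Glo addition to wells already read for beta-lactamase. Prior treatment: compound plus CDCA (50 uM final), 16 h, 37 C, HEK 293T FXR-bla cells.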

The target in experiment [14] is Vitamin D3 receptor (Homo sapiens) (UniProt P11473). The experiment in a line: qHTS assay to identify small molecule antagonists of the vitamin D receptor (VDR) signaling pathway (AID 743223; active = well fitted inhibition curve with a large enough effect in the signal ratio in the repeat runs, not every such curve was filed as active; the % refers to the signal ratio). Put shortly:
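Inhibition of agonist-driven VDR signalling is scored in VDR-bla cells: 3 nM final 1alpha,25-dihydroxyvitamin D3 plus compound, 16 h at 37C, then beta-lactamase detection by FRET substrate fluorescence after 2 h.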

Experiment [15] is described as follows: qHTS assay to identify small molecule agonists of the vitamin D receptor (VDR) signaling pathway - cell viability counter screen (AID 743224). Note: nearly all actives have a fitted effect of over 50% in size. Note: potency is the fitted concentration of half-maximal effect. Put shortly:
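Here cell health was gauged by luminescent ATP detection (CellTiter-Glo, 30 min RT) in VDR-bla cells that had been incubated with test compounds for 16 h at 37C and 5% CO2.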

Experiment [16] deals with Aryl hydrocarbon receptor (Homo sapiens) (UniProt P35869). The experiment in a line: qHTS assay to identify small molecule that activate the aryl hydrocarbon receptor (AhR) signaling pathway (AID 743085).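 For activation: HG2L7.5c1 human HepG2 liver cells with stably integrated DRE-driven firefly reporter; series mostly up to about 70 µM.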 Note: nearly all actives have a fitted effect of over 15% in size. Note: potency is the fitted concentration of half-maximal effect. The essentials: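 Stably transfected human liver carcinoma cells (HG2L7.5c1; 20 DRE-firefly luciferase) were incubated 5 h, dosed, and kept 24 h at 37C. Agonism was scored from increased luciferase luminescence.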
Sequence of Aryl hydrocarbon receptor (Homo sapiens) (P35869 whole entry, looked up): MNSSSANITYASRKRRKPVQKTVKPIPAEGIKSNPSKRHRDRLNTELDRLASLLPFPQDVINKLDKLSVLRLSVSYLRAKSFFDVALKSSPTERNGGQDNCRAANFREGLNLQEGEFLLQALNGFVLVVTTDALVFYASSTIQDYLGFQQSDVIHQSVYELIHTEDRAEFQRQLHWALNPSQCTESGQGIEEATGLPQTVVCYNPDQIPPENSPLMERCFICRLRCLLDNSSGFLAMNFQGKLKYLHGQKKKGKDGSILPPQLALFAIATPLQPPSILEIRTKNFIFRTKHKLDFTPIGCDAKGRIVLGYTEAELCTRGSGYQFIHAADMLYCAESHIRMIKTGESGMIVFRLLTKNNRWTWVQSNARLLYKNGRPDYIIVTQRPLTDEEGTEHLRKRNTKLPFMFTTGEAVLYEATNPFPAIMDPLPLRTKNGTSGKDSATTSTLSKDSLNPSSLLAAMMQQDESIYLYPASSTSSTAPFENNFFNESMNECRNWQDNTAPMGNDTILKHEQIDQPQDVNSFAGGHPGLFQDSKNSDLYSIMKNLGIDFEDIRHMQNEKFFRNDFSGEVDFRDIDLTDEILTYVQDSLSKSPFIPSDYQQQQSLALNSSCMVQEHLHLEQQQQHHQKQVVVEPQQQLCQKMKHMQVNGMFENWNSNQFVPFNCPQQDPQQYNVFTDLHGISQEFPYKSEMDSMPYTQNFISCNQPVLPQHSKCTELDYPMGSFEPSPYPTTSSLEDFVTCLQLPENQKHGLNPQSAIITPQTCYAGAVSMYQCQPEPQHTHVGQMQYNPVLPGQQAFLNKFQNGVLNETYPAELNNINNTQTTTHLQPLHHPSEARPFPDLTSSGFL

Experiment [17] in a line: qHTS assay for small molecule activators of the heat shock response signaling pathway (AID 743210; active = well fitted activation curve with a large enough effect in the signal ratio in the repeat runs, with a control signal flat, not every such curve was filed as active; the % refers to the signal ratio; note: series mostly up to about 63 µM). Put shortly: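 HSE-bla HeLa cells (beta-lactamase reporter under heat shock response elements) were exposed to compounds for 5 h at 37 C, then loaded with LiveBLAzer B/G FRET substrate for 2.5 h at room temperature before fluorescence reading.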
Experiment [18] in a line: qHTS assay to identify small molecule agonists of the farnesoid-X-receptor (FXR) signaling pathway - cell viability counter screen (AID 743218). Note: nearly all actives have a fitted effect of over 45% in size. Note: potency is the fitted concentration of half-maximal effect. Put shortly:
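After 16 h at 37 C with test compounds, FXR-bla HEK 293T cells were given LiveBLAzer B/G substrate for 2 h at RT and then CellTiter-Glo; luminescence was taken after 30 min.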

The target in experiment [19] is Bile acid receptor (Homo sapiens) (UniProt Q96RI1). The experiment in a line: qHTS assay to identify small molecule antagonists of the farnesoid-X-receptor (FXR) signaling pathway (AID 743217; active = well fitted inhibition curve with a large enough effect in the signal ratio in the repeat runs, not every such curve was filed as active; the % refers to the signal ratio). Put shortly:
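In this cell-based antagonist screen, inhibition of CDCA-driven (50 uM final) UAS-beta-lactamase expression in HEK 293T cells was measured by FRET fluorescence following 16 h compound exposure at 37 °C.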

In experiment [20] the target is Vitamin D3 receptor (Homo sapiens) (UniProt P11473). The experiment in a line: qHTS assay to identify small molecule agonists of the vitamin D receptor (VDR) signaling pathway (AID 743222; calls by dose curve). The essentials:
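VDR-bla cells were seeded, left 4 h, treated with compounds in DMSO for 16 h, incubated 2 h at RT with B/G FRET substrate, and read for fluorescence.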

“And” between values parts separate entries of the source, which are not always exact repeats. Identical values can stand only once. Results filed as inconclusive are left out. Some compounds were tested as several samples or in several runs, with calls that do not always agree. The source made the active and inactive calls. Unless noted, calls come from the whole dose curve; as a rule, active = well fitted curve in the direction sought with a large enough effect in the repeat runs; inconclusive = weak or mixed curves; inactive = no such curve, though single readings can be large; an effect the other way counts as inactive or inconclusive.

Sequence of Peroxisome proliferator-activated receptor gamma (Homo sapiens) (P37231 whole entry, looked up): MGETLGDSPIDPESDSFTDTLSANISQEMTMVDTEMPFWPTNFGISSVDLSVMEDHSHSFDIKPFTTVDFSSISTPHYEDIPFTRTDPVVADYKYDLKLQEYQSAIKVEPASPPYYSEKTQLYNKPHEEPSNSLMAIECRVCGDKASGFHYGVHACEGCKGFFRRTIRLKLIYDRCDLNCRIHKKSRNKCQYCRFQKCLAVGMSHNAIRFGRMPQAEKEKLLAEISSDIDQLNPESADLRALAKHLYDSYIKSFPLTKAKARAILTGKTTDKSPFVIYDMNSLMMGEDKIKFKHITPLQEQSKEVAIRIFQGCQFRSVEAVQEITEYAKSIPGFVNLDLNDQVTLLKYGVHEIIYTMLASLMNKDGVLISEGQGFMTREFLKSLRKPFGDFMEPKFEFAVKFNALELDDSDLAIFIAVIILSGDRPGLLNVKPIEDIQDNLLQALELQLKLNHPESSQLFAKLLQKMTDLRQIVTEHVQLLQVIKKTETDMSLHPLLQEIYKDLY
Sequence of Peroxisome proliferator-activated receptor delta (Homo sapiens) (Q03181 whole entry, looked up): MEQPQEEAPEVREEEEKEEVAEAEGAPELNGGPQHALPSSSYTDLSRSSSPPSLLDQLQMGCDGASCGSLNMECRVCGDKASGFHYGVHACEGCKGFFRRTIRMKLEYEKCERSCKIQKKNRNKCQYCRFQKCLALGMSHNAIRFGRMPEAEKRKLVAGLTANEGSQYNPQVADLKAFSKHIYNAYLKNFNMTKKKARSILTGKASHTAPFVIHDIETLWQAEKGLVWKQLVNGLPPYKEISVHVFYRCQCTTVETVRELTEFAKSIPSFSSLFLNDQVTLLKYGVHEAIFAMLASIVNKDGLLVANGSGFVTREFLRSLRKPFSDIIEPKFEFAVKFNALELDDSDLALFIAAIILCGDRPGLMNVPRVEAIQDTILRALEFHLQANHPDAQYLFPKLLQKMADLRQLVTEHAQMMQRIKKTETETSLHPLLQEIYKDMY
Sequence of Vitamin D3 receptor (Homo sapiens) (P11473 whole entry, looked up): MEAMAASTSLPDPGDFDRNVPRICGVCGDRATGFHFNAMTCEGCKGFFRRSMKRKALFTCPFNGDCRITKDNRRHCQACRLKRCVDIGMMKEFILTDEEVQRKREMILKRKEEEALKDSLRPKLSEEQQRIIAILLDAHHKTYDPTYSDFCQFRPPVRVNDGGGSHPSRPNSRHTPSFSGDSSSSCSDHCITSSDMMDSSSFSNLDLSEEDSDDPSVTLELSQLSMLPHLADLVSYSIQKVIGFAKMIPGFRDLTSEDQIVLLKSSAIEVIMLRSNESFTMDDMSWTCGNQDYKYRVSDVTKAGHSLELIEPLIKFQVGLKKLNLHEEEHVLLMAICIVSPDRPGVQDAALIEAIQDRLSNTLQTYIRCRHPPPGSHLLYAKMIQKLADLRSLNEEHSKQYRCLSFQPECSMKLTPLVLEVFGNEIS

On to `COc1ccc(C(=O)CC(=O)c2ccc(C(C)(C)C)cc2)cc1`, for which the Potency entry in [1], in [2], in [3], in [4], in experiment [5] and in experiment [6] was “inactive” in each case. For the same compound, the Potency result in [7], in [8], in [10], in experiment [11], in experiment [13] and in experiment [15] was “inactive” in each case. For the same compound, the call in [9], in experiment [12] and in [14] was inactive.

Take `O=C(Nc1ccc(Cl)cc1)Nc1ccc(Cl)c(Cl)c1`: the Potency was 2.16 µM (active) and 2.73 µM (active) in experiment [16]; 4.34 µM (active) and 4.9 µM (active) and 6.68 µM (active) in [4]; 2.42 µM (active) and 2.73 µM (active) and 10.6 µM (active) in [6]; 19.4 µM (active) in experiment [10]; 19.4 µM (active) in [11]; “inactive and 2.66 µM (active)” in experiment [18]. The Potency in [15] is 19.4 µM (active) and 11 µM (active). Further, the Potency entry in experiment [1], in experiment [2], in experiment [7] and in [17] was “inactive” throughout. Also, the compound was classed as inactive in [9] and in [12].

As to `CC(C)CC(C)(O)C#CC(C)(O)CC(C)C` (stereo not drawn), the Potency result in [16], in [1], in experiment [4], in experiment [5], in [6] and in experiment [7] was “inactive” each time. Moreover, the Potency result in experiment [17], in experiment [8], in [10], in experiment [18], in experiment [13] and in experiment [15] was “inactive” each time. The call in experiment [14] was inactive.

With `C#C[C@]1(O)CC[C@H]2[C@@H]3CCC4=Cc5oncc5C[C@]4(C)[C@H]3CC[C@@]21C`, the Potency entry in experiment [16], in [1], in [2], in experiment [17] and in [10] was “inactive” in each case. Besides, the Potency in experiment [4] is 54.9 µM (active); in experiment [15] it was 54.9 µM (active) and inactive.

As for `c1cc(N(CC2CO2)CC2CO2)ccc1OCC1CO1` (stereo not drawn), the Potency entry in experiment [16], in experiment [6], in experiment [10], in experiment [13] and in experiment [15] was “inactive” throughout. In experiment [5], the Potency is 27.3 µM (active) and 19.3 µM (active).

For `NNc1ccc(C(=O)O)cc1`, the Potency entry in experiment [1], in [2], in experiment [3], in experiment [4], in [5] and in [6] was “inactive” each time. In addition, the Potency entry in [7], in experiment [17], in experiment [8], in experiment [10], in experiment [11] and in experiment [18] was “inactive” each time. Moreover, the Potency entry in experiment [13] and in [15] was “inactive” in each case. Besides, the result in experiment [9] was inactive.

For `O=C(COc1ccc(Cl)cc1)N1CCN(Cc2ccc3c(c2)OCO3)CC1`, the Potency result in [16], in experiment [1], in experiment [6], in experiment [7], in experiment [17] and in experiment [8] was “inactive” each time. The Potency entry in experiment [10], in experiment [11], in experiment [13] and in experiment [15] was “inactive” throughout. In experiment [5], the Potency was 15.4 µM (active) and 29.8 µM (active). The outcome in [9] was inactive.

Take `CN1C(C(=O)Nc2ccccn2)=C(O)c2ccccc2S1(=O)=O`: the Potency result in experiment [1], in [2], in [3], in experiment [4], in [5] and in experiment [6] was “inactive” each time. Further, the Potency result in experiment [7], in experiment [17], in experiment [8], in experiment [10], in experiment [11] and in experiment [19] was “inactive” each time. Besides, the Potency result in experiment [18], in experiment [13] and in experiment [15] was “inactive” in each case. For the same compound, the compound was classed as inactive in [9], in experiment [12], in experiment [20] and in [14].

Turning to `C[C@]12CC[C@H]3[C@@H](CCC4=CC(=O)CC[C@@]43C)[C@@H]1CC[C@@H]2C(=O)CO`, the Potency entry in [16], in [1], in [2], in [4], in experiment [6] and in [7] was “inactive” throughout. The Potency result in [17], in experiment [8], in [10], in [13] and in [15] was “inactive” in each case. In [9], the compound was classed as inactive.

As for `CN(C)CCC=C1c2ccccc2CCc2ccccc21`, the Potency entry in experiment [16], in [3], in experiment [6], in experiment [7], in experiment [17] and in experiment [11] was “inactive” throughout. In addition, the Potency result in [19] was “inactive”. Besides, the Potency in experiment [1] was 48.6 µM (active); in [8], 43.7 µM (active) and 38.9 µM (active) and 29.8 µM (active); in experiment [10], 24.5 µM (active); in experiment [18], 49 µM (active) and 19.5 µM (active); in experiment [13] it was 43.7 µM (active) and 29.8 µM (active); in [15], 49 µM (active) and 21.9 µM (active). Besides, the call in experiment [9], in experiment [12] and in [20] was inactive.

(Values after PubChem BioAssay (Tox21).)
